Assay results reported in PubChem BioAssay (EPA / NIEHS).
Records with an inconclusive call do not appear. The source made the active and inactive calls. The calls were made as follows: active = hit-call score of the fitted dose curve at least 0.9, where 1 is the maximum; inconclusive = response in the unintended direction; inactive = score below 0.9.

Target: PGR (gene 5241) (UniProt P06401)
Experiment: NVS_NR_hPR: NovaScreen (NVS) Nuclear Receptor Binding Assay for human Progestron Receptor (PR) (AID 2283360);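 also: active means loss of bound radioligand signal versus DMSO baseline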
Summary of the method: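 Radioligand competition binding on receptor extracted from T47D cells, read by scintillation counting 18 h after dosing. Loss of signal versus DMSO; primary screen in duplicate at 25 uM, actives followed in concentration series.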

Chain of PGR (gene 5241) (P06401 whole entry, looked up): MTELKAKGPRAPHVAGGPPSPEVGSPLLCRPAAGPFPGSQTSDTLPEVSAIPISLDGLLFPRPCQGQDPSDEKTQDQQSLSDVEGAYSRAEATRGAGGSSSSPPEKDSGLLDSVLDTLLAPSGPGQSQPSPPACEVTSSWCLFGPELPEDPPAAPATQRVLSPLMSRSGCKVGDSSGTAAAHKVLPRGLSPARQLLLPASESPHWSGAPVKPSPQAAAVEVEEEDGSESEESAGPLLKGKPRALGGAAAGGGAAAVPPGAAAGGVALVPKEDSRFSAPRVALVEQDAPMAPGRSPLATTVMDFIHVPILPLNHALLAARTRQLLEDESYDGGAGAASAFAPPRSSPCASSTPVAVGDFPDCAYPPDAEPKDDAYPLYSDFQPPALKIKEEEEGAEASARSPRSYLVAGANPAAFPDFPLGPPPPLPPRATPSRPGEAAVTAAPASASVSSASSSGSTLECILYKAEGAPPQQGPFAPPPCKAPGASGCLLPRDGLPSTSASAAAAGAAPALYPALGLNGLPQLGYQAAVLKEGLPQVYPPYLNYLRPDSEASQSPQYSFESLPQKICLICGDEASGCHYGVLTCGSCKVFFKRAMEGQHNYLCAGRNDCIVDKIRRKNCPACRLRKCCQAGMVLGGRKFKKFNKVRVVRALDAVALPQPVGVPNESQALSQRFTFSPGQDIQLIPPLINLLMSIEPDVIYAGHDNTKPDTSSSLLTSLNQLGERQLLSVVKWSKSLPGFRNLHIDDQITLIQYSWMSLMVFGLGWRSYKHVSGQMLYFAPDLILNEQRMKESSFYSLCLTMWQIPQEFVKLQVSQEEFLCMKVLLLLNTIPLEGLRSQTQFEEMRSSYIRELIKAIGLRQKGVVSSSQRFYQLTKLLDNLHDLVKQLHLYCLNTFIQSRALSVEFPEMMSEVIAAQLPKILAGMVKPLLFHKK

| Structure (SMILES) | outcome | AC50 |
| --- | --- | --- |
| Nc1cccc2ccccc12 | inactive |  |
| COC[C@H](C)N(C(=O)CCl)c1c(C)csc1C |  | 8.39 µM (active) |
| Nc1ccc(-c2ccc(N)c(Cl)c2)cc1Cl |  | 41.1 µM (active) |
| C=CC(=O)N(C)C | inactive |  |

Target: Nuclear receptor subfamily 1 group I member 2 (Homo sapiens) (UniProt O75469)
Sequence (O75469 whole entry, looked up): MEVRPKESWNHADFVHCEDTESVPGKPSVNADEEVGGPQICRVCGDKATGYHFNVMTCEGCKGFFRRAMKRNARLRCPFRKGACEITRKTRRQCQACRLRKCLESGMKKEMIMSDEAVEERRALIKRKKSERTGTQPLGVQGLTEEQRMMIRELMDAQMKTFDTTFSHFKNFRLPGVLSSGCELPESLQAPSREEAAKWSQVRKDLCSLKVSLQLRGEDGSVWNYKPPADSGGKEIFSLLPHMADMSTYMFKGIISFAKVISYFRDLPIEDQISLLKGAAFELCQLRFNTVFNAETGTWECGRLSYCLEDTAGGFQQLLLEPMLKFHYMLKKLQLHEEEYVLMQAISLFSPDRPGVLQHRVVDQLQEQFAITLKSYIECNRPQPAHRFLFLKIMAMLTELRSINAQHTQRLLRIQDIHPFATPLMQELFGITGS
Experiment: NVS_NR_hPXR: NovaScreen (NVS) Nuclear Receptor Binding Assay for human Pregnane X Receptor (PXR) (AID 2283365);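 also: a drop in FRET signal versus DMSO baseline means the compound binds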
Summary of the method: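 Binding was measured by time-resolved fluorescence resonance energy transfer after a 2 h exposure of extracted human PXR protein without cells. Compounds were first tested at 25 uM in duplicate, with concentration series for actives; DMSO defined baseline.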

| Structure (SMILES) | outcome | AC50 |
| --- | --- | --- |
| C1CCC(NC2CCCCC2)CC1 | inactive |  |
| O=C(Nc1ccc2[nH]ccc2c1)c1cc2cc(F)ccc2n1Cc1cccc(F)c1 | inactive |  |
| CCC[CH2][Sn]([CH2]CCC)([CH2]CCC)[O]C(=O)c1ccccc1 |  | 14.6 µM (active) |
| CC1(C)CCC(Cc2ccc(Cl)cc2)C1(O)Cn1cncn1 (centres undefined) | inactive |  |
| Cc1ccccc1N | inactive |  |

Target: guinea pig Sigma Receptor, Non-selective Binding, SIGMAR1 (gene 100135589) (UniProt Q60492)
Sequence (Q60492 whole entry, looked up): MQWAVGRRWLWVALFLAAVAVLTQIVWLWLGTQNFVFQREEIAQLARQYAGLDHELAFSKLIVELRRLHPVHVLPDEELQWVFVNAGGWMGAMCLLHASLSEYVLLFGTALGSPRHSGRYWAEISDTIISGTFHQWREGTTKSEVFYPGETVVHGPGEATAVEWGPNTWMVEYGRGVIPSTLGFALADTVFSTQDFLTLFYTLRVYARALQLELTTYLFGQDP
Experiment: NVS_OR_gSIGMA_NonSelective: NovaScreen (NVS) Nuclear Receptor Binding Assay for guinea pig Sigma Receptor, Non-selective Binding (AID 2283367)
Summary of the method: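 Guinea pig brain membranes, cell-free radioligand binding; read 1 h after dosing by filter-based scintillation counting. Loss of signal vs DMSO baseline taken as displacement. Primary screen single concentration 25 uM in duplicate; actives retested in concentration series.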

| Structure (SMILES) | AC50 | outcome |
| --- | --- | --- |
| CCOC(=O)/C=C(C)/C=C/C[C@@H](C)CCCC(C)C | 11 µM (active) |  |
| NC(=S)Nc1ccccc1 | 33 µM (active) |  |
| Nc1cccc2ccccc12 |  | inactive |
| C(=NC1CCCCC1)=NC1CCCCC1 | 30.8 µM (active) |  |
| Nc1ccc(-c2ccc(N)c(Cl)c2)cc1Cl | 32.5 µM (active) |  |
